Screening data from PubChem BioAssay.
A selection: hits, their analogues and other compounds. The true share with any hit is near 4.2%.
ssDAF-12 act: activators of S. stercoralis DAF-12 nuclear receptor; AID 652126; HEK293 ssDAF-12/GRIP1 lit1-tk-luc reporter, luminescence; % of 3 µM dafachronic acid response; activation, % at 6.8 µM; actives 1% (n = 370,000);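 active = activation above the mean over all tested compounds plus 3 SD, cut at about 0.9% in these data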;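 note: 0% = DMSO-only wells and 100% = 3 µM delta7-dafachronic acid wells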
SMARCA2 activ: activators of SMARCA2 function. MG213 cells, MMTV-luciferase reporter, dexamethasone, overnight. activation, % at 9.1 µM. actives 1% (n = 370,000). AID 652017; in the data active = activation above about 7.8%;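 note: 0% = vehicle wells and 100% = reference activator wells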
hcDAF-12 act: activates DAF-12 receptor from parasite H. contortus | HEK293 hcDAF-12 lit1-tk-luc reporter, luminescence; 0% DMSO, 100% Δ7-dafachronic acid | activation, % at 6.8 µM | actives 1.4% (n = 370,000);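 active = activation above the mean of all tested compounds plus 3 SD, cut at about 5.5% in these data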;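 note: 100% = response to 3 µM Δ7-dafachronic acid high control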
DAX1 inh: inhibitors of DAX1 repression of SF-1 activated StAR promoter | HEK293T StAR-luciferase reporter, SF-1/DAX-1 repression relief | AID 652010 | inhibition, % at 6.8 µM | actives 1.1% (n = 370,000);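 active = inhibition above the mean over all tested compounds plus 3 SD, cut at about 3.6% in these data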;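 note: 0% = DAX-1 cells with DMSO and 100% = cells lacking DAX-1 with DMSO; higher inhibition means more luminescence from relief of DAX-1 repression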
hgDAF12 agonist: activates the H. glycines DAF-12 receptor ligand-binding domain. activation, % at 6.8 µM. actives 1.8% (n = 370,000). HEK293 GAL4-hgDAF12 UAS-luciferase reporter, agonist luminescence; normalized to butyrate control;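 active = activation above a cutoff set at the mean of all screened compounds plus 3 SD, cut at about 10% in these data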;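 note: 0% = DMSO wells and 100% = sodium butyrate wells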
LXRb hcDAF ctr: activates human LXR-beta, counter-screen for hcDAF-12 agonists; shares compounds with hcDAF-12 act; HEK293 Gal4-LXR tk-luc reporter, luminescence, 24 h; normalized: DMSO 0%, positive control 100%; activation, % at 6.8 µM; 3,400 tested, under 10 active; AID 743027;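 active = mean percent activation of the reporter above a cutoff set as the average over tested compounds plus their standard deviation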
Target sequence (P55055 whole entry, looked up, the tested form may be a part): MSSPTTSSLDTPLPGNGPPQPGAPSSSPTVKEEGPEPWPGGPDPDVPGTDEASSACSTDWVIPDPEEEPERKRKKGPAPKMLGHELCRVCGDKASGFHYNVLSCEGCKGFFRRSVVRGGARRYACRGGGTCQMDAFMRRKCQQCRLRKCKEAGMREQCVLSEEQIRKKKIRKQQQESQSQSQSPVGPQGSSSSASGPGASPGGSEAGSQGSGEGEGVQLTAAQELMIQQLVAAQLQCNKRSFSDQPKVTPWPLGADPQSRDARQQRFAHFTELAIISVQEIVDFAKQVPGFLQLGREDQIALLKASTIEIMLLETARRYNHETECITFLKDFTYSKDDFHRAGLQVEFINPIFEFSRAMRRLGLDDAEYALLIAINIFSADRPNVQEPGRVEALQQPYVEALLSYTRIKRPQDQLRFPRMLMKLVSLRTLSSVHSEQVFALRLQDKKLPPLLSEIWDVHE
hcDAF12 conf: confirmation of H. contortus DAF-12 agonists | shares compounds with hcDAF-12 act | HEK293 hcDAF-12 lit1-tk-luc reporter, luminescence; % of Δ7-dafachronic acid response | activation, % at 6.8 µM | actives 61% (n = 3,400) | AID 743032;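 active = mean activation across triplicate tests above the threshold derived from the earlier primary screen, cut at about 5.5% in these data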;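 note: 0% = DMSO only wells and 100% = 3 µM Δ7-dafachronic acid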
An asterisk follows results filed as active; / = no result shown.

SMILES	ssDAF-12 act	SMARCA2 activ	hcDAF-12 act	DAX1 inh	hgDAF12 agonist	LXRb hcDAF ctr	hcDAF12 conf
COC(=O)c1cccc(Cn2ccc3ccc(-c4ccc5ccn(C(=O)c6ccccc6)c5c4)cc32)c1	-1	-2	-2	-1	-3	/	/
Cc1nnc(NC(=O)c2ccc3ccccc3n2)s1	0	3	7.6*	4.3*	5	1	9.1*
Cc1cc(C)cc(N2Cc3ccccc3C2)c1	-1	1	0	1	-3	/	/
C=C1CSc2nc(=O)c3c4c(sc3n21)CCCC4	-1	0	7.0*	0	2	0	1
Cc1cccc(C(=O)Nc2nc3ncccn3c2-c2ccc(C(F)(F)F)cc2)c1	-1	-2	1	-1	0	/	/
Cc1noc(/C=C/N(C)C)c1S(=O)(=O)N1CCc2ccccc21	0	-8	7.4*	0	-3	0	5.7*
O=c1c2ccccc2[nH]c(=S)n1CCc1ccccc1	0	7	8.1*	1	10	0	5.7*
COCCCNC(=O)C[C@H]1C[C@@]2(C(=O)OC)C(=C[C@H](COCc3ccccc3)O[C@@H]2C)N(Cc2ccco2)C1=O	0	-3	2	0	4	/	/
COc1ccc(CN(C)S(=O)(=O)c2nnc(NC(=O)c3ccccc3OC)s2)cc1OC	0	-1	7.7*	1	2	0	4
O=C(N/N=C/c1ccco1)c1[nH]ncc1Br	0	3	1	3	7	/	/
CC(C)(CO)CNC(=O)CCc1nnc(CCCc2ccccc2)o1	-1	2	2	0	1	/	/
CCc1ccc(N2Cc3ccccc3C2)cc1	1	6	6.9*	3	29*	1	7.7*
Cc1nn(CC(=O)Nc2cccc(Cl)c2)c(=O)c2cc(-c3ccccc3)nn12	-1	-3	0	0	2	/	/
CC(C)(C)c1ccc(C(=O)NC(=S)NNC(=O)c2cccs2)cc1	1	7	21*	3	9	0	1
CC(C)NC(=O)Cn1c(-c2cncs2)nc2ccccc21	-2	-3	-1	0	0	/	/
C[C@H](O)[C@@H]1CN2CCc3c([nH]c4c(-c5ccc6c(c5)OCO6)cccc34)[C@@H]2C[C@@H]1N(C)C(=O)c1ccco1	-1	0	0	-1	-3	/	/
COc1cc(C(=O)NN=C2c3ccccc3-c3ccccc32)cc(OC)c1OC	0	0	-1	1	-4	/	/
Cc1nc(NC(=O)c2cccs2)ccc1Br	1.6*	0	9.8*	2	19*	1	11*
Nc1ccccc1-c1nc2ccccc2s1	1.9*	-1	11*	3	26*	1	10*
CC(C)(C)OC(=O)N1O[C@H]2C=C[C@@H]1C2	-1	3	-2	-1	3	/	/
CCCCOCC1CN(CCCC)S(=O)(=O)c2c(cccc2N2CCCC2)O1 (stereo unspecified)	-1	0	0	-1	-1	/	/
COc1ccccc1-c1ccc(Nc2cccc(C(C)=O)c2)nn1	-2	5	1	0	4	/	/
COc1ccc2nc3sc(C(=O)NCCCN4CCc5ccccc5C4)cc3cc2c1	1	3	8.0*	2	4	0	6.8*
O=C(CCCCCn1c(=O)[nH]c2ccccc2c1=O)NC1CCCC1	-2	-1	1	1	1	/	/
Cc1ccc(S(=O)(=O)N2CCN(C(=O)c3ccc4ccccc4n3)CC2)c(C)c1	1	2	7.2*	3	11*	0	8.4*
SMILES	ssDAF-12 act	SMARCA2 activ	hcDAF-12 act	DAX1 inh	hgDAF12 agonist	LXRb hcDAF ctr	hcDAF12 conf
COC(=O)c1ccc(NC(=O)c2ccc3nccnc3c2)cc1	-1	-2	-3	0	3	/	/
Cc1nc2ccc(OC(=O)c3ccccc3)cc2s1	-1	1	-1	0	3	/	/
CC(=O)Nc1ccn(-c2ccccc2)n1	0	-1	1	1	5	/	/
Clc1ccc(-c2cnn3c(-c4ccncc4)ccnc23)cc1	0	3	7.2*	3	13*	2	8.4*
O=C(COc1ccc(F)c(Cl)c1)N[C@H]1CCCN(CC2CC2)C1	0	/	4	/	-2	/	/
COc1cccc(C(C(=O)NCc2ccccc2)N2CCN(CCN3CCOCC3)CC2)c1OC (stereo unspecified)	-1	-2	-1	0	-1	/	/
N=c1oc2ccccc2cc1-c1nc2ccccc2c(=O)[nH]1	0	1	8.3*	2	1	0	5
COc1cc(-c2cc(NC=O)c3ncc(-c4ccc(F)cc4)n3c2)cc(OC)c1OC	-1	-5	-3	-2	-6	/	/
c1ccc(-c2csc(Nc3ccccn3)n2)cc1	2.7*	-1	14*	2	18*	2	17*
Cc1ccc(NC(=O)c2nsc(Cl)c2Cl)cc1	2.1*	2	13*	3	11*	2	14*
Cc1ccc(-n2nc3c(c2NC(=O)c2ccccc2)CS(=O)(=O)C3)cc1C	-1	5	-1	0	2	/	/
O=C(Cn1nc(C(=O)O)c2ccccc2c1=O)c1c[nH]c2ccccc12	1	-1	7.3*	0	3	0	4
Cc1cc(C)c2oc(-c3ccc(Cl)c(NC(=O)c4ccc(C#N)cc4F)c3)nc2c1	0	4	6.6*	0	1	0	5.7*
COc1ccc(Cl)cc1C(=O)Nc1ccncc1	-1	-1	-2	0	3	/	/
Cc1ccc(NC(=O)n2ncc3c(C)cccc32)cc1F	1.1*	8	11*	2	9	1	9.0*
COC(=O)COc1ccc2c(=O)c(-c3ccccc3)coc2c1	-1	0	-2	0	-2	/	/
O=C(OCc1nc2ccccc2s1)c1ccccc1O	0	3	3	4	6	/	/
C[C@H]1[C@H](N(Cc2cccs2)Cc2cccs2)CC[C@@]23CCCN2C(=O)CCC[C@@H]13	-2	/	-1	/	-3	/	/
Nc1ccccc1N=Nc1ccccc1N	1	7	6.7*	1	10	1	9.2*
O=C(N=Nc1c(O)[nH]c2ccccc12)c1cccs1	1.9*	3	15*	4.4*	21*	1	15*
Cc1ccc(NC(=O)COC(=O)/C=C/c2cccc(Cl)c2)cc1S(=O)(=O)N1CCOCC1	0	4	8.7*	0	0	0	0
COC(=O)C(C(=O)OC)c1ncccc1NS(=O)(=O)c1ccc(C)cc1	-1	-3	0	1	-1	/	/
